PubChem BioAssay (EPA / NIEHS)
Inconclusive results are not listed. The source made the active and inactive calls. The calls were made as follows, unless noted: active = hit-call score of the fitted dose curve at least 0.9, where 1 is the maximum; inconclusive = response in the unintended direction; inactive = score below 0.9.

Experiments:
[1] = ATG_Oct_MLP_CIS: Attagene CIS-FACTORIAL HepG2 Assay for human Octamer-Binding Transcription Factor (Oct) (AID 2282993; active = hit-call score of the fitted dose curve at least 0.9, where 1 is the maximum; inactive = score below 0.9); conditions: HepG2 Attagene cis-factorial Oct reporter, mRNA; actives raise or lower the signal
In short: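 Multiplexed cis-reporter assay in human liver HepG2 cells, 24 h incubation. Reporter RNA amplified and labelled, then resolved by capillary electrophoresis; DMSO serves as negative control and baseline.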

[2] = BSK_3C_TissueFactor: BioMAP Diversity Plus: 3C Assay for Tissue Factor Biomarker Activity (AID 2282997; active = hit-call score of the fitted dose curve at least 0.9, where 1 is the maximum; inactive = score below 0.9); conditions: BioMAP 3C HUVEC, tissue factor biomarker readout; actives raise or lower the signal
In short: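 HUVEC were treated 24 h, then surface tissue factor measured by ELISA and fitted bidirectionally against DMSO. Parallel SRB total-protein staining assessed overt cytotoxicity at the same time point.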

[3] = BSK_3C_uPAR: BioMAP Diversity Plus: 3C Assay for Urokinase-type plasminogen activator receptor (uPAR) Biomarker Activity (AID 2282998; active = hit-call score of the fitted dose curve at least 0.9, where 1 is the maximum; inactive = score below 0.9); conditions: BioMAP 3C HUVEC, uPAR biomarker ELISA; actives raise or lower the signal
In short: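 Dose primary human umbilical vein endothelial cells, incubate 24 h, measure cell-surface uPAR by ELISA, then fit the signal in both directions against the DMSO negative control.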

[4] = BSK_3C_VCAM1: BioMAP Diversity Plus: 3C Assay for Vascular cell adhesion molecule 1 (VCAM1) Biomarker Activity (AID 2282999; active = hit-call score of the fitted dose curve at least 0.9, where 1 is the maximum; inactive = score below 0.9); conditions: BioMAP 3C HUVEC, VCAM1 ELISA, cytokine-stimulated; actives raise or lower the signal
In short: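 Endothelial cells from human umbilical vein are treated with test chemical. At 24 h, VCAM-1 is measured by ELISA, and responses in either direction are fitted relative to DMSO.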

[5] = BSK_4H_Eotaxin3: BioMAP Diversity Plus: 4H Assay for Eotaxin 3 Biomarker Activity (AID 2283000; active = hit-call score of the fitted dose curve at least 0.9, where 1 is the maximum; inactive = score below 0.9;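 also: CCL26 protein level quantified by ELISA in parallel with SRB cytotoxicity check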); conditions: primary human endothelial cells (HUVEC); actives raise or lower the signal
In short: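 Eotaxin-3 (CCL26) levels were measured by ELISA in HUVEC primary cultures 24 h post-dosing. Gain or loss of signal was fitted in both directions, with DMSO serving as baseline and negative control.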

[6] = target: human Peroxisome Proliferator-activated Receptor alpha (PPARa), PPARA (gene 5465) (UniProt Q07869); test: ATG_PPARa_TRANS: Attagene TRANS-FACTORIAL HepG2 Assay for human Peroxisome Proliferator-activated Receptor alpha (PPARa) (AID 2283001);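 as to AC50: potency for gain of reporter signal over DMSO so agonist or activator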
Sequence of human Peroxisome Proliferator-activated Receptor alpha (PPARa), PPARA (gene 5465) (Q07869 whole entry, looked up, the tested form may be a part): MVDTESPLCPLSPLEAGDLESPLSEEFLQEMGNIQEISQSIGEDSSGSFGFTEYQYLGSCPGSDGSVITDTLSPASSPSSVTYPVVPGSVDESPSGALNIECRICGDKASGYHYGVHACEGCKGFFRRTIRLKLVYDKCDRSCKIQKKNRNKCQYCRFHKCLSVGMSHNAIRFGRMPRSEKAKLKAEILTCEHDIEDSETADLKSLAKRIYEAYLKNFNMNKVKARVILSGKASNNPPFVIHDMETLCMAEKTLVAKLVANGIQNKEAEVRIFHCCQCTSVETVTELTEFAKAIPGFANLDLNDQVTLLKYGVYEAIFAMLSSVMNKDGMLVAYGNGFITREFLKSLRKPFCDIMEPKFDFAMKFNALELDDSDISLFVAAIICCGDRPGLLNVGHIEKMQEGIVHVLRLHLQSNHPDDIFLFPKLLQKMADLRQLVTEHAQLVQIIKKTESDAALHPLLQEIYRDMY
In short: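 Reporter transcripts from GAL4-UAS units in transfected HepG2 were quantified 24 h after dosing. Detection used reverse transcription, PCR, fluorescent primer extension and capillary electrophoresis, with DMSO as baseline.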

[7] = read-out: Intercellular Adhesion Molecule 1 (ICAM1), ICAM1 (gene 3383); test: BSK_3C_ICAM1: BioMAP Diversity Plus: 3C Assay for Intercellular Adhesion Molecule 1 (ICAM1) Biomarker Activity (AID 2283003; active = hit-call score of the fitted dose curve at least 0.9, where 1 is the maximum; inactive = score below 0.9); conditions: primary human endothelial cells (HUVEC); actives raise or lower the signal
In short: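 Primary human umbilical vein endothelial cells in the BioMAP 3C system were exposed to chemicals for 24 h, then ICAM-1 was quantified by ELISA. Activity was fitted bidirectionally against the DMSO negative control baseline.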

[8] = target: human Retinoic Acid Receptor beta (RARb), RARB (gene 5915) (UniProt P10826); test: ATG_RARb_TRANS: Attagene TRANS-FACTORIAL HepG2 Assay for human Retinoic Acid Receptor beta (AID 2283004)
Sequence of human Retinoic Acid Receptor beta (RARb), RARB (gene 5915) (P10826 whole entry, looked up, the tested form may be a part): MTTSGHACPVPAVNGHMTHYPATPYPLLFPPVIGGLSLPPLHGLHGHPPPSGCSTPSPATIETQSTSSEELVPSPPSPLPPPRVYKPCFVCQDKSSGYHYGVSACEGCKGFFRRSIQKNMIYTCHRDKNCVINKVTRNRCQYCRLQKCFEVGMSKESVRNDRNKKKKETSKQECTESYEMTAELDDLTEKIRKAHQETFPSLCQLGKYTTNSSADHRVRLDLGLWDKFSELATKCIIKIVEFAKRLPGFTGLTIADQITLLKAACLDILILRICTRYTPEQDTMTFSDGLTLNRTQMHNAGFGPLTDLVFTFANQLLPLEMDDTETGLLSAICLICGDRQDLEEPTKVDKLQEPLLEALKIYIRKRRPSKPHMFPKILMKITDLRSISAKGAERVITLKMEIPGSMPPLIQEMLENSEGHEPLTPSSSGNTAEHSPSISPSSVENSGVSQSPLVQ
In short: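 HepG2 cells were transiently transfected with GAL4-UAS reporter units that report activity of exogenous chimeric NR-Gal4 proteins, then exposed to compound for 24 h. Reporter mRNA was quantified by RT-PCR with capillary electrophoresis fluorescence, as gain of signal over DMSO.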

[9] = target: Retinoic acid receptor alpha (Homo sapiens) (UniProt P10276); test: ATG_RARa_TRANS: Attagene TRANS-FACTORIAL HepG2 Assay for human Retinoic Acid Receptor alpha (RARa) (AID 2283005)
Sequence of Retinoic acid receptor alpha (Homo sapiens) (P10276 whole entry, looked up, the tested form may be a part): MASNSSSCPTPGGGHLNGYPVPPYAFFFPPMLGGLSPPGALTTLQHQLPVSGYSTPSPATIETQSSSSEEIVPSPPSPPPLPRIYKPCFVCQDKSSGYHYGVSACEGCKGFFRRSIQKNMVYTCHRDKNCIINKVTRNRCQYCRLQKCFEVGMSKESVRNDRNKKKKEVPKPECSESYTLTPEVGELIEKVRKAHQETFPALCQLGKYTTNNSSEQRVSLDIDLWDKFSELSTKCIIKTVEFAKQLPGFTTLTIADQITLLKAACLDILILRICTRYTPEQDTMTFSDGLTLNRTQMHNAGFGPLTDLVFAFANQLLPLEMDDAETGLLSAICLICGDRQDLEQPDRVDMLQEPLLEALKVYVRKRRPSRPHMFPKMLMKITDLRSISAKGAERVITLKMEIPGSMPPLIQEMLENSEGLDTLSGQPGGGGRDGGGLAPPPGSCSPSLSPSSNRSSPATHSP
In short: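 Reporter transcripts, measured by RT-PCR with fluorescent labeling and capillary electrophoresis after 24 h dosing, reflect activity of an exogenous human RARa–GAL4 fusion in transiently transfected HepG2. Fitted for increase relative to DMSO.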

[10] = BSK_3C_Proliferation: Cell Proliferation Assessment in the BioMAP Diversity Plus: 3C Assay (AID 2283006; active = hit-call score of the fitted dose curve at least 0.9, where 1 is the maximum; inactive = score below 0.9;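 as to AC50: potency may reflect either rise or fall in cell number versus DMSO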); conditions: primary human endothelial cells (HUVEC)
In short: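 Human umbilical vein endothelial cells were grown sub-confluent and exposed to chemical for 48 h, then fixed with 10% TCA and stained with 0.1% sulforhodamine B; absorbance at 560 nm gave relative cell number, fitted bidirectionally against DMSO baseline.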

[11] = target: Nuclear receptor subfamily 1 group I member 2 (Homo sapiens) (UniProt O75469); test: ATG_PXR_TRANS: Attagene TRANS-FACTORIAL HepG2 Assay for human Pregnane X Receptor (PXR) (AID 2283008)
Sequence of Nuclear receptor subfamily 1 group I member 2 (Homo sapiens) (O75469 whole entry, looked up, the tested form may be a part): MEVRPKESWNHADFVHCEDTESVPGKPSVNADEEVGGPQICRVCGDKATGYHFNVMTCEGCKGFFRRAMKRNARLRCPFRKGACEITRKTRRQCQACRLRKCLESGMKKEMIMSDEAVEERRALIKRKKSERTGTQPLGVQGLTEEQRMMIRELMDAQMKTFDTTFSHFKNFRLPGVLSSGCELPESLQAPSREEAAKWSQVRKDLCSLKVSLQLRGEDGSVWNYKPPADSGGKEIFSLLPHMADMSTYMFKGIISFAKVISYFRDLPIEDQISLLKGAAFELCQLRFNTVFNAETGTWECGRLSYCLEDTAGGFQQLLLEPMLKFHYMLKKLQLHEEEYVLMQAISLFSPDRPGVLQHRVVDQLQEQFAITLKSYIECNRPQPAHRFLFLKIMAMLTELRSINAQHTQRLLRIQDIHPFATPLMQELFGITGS
In short: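 Fluorescence intensity of FAM-labelled, HpaI-digested reporter amplicons, separated by capillary electrophoresis, quantifies induction. HepG2 cells with PXR-Gal4 trans-reporter system were exposed 24 h; DMSO defines baseline.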

[12] = target: human Retinoic Acid Receptor gamma (RARg), RARG (gene 5916) (UniProt P13631); test: ATG_RARg_TRANS: Attagene TRANS-FACTORIAL HepG2 Assay for human Retinoic Acid Receptor gamma (RARg) (AID 2283009)
Sequence of human Retinoic Acid Receptor gamma (RARg), RARG (gene 5916) (P13631 whole entry, looked up, the tested form may be a part): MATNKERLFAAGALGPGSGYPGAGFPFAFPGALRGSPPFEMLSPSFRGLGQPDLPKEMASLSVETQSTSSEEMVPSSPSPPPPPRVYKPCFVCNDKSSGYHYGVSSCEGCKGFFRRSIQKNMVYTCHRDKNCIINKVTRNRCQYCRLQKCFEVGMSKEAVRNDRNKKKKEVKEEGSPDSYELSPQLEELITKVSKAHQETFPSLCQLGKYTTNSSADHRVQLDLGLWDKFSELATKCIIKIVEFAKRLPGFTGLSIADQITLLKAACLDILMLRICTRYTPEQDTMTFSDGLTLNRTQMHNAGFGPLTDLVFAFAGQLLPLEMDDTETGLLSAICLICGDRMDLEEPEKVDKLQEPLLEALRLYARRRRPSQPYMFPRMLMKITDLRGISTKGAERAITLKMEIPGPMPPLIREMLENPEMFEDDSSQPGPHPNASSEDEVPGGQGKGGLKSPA
In short: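 HepG2 cells transiently transfected with multiplexed reporter units expressing chimeric RARg-GAL4 and GAL4-UAS-driven reporters; 24 h compound exposure. Reporter mRNA quantified by RT-PCR with fluorescent labelling and capillary electrophoresis; gain-of-signal fitted relative to DMSO baseline.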

[13] = target: Retinoic acid receptor RXR-alpha (Homo sapiens) (UniProt P19793); test: ATG_RXRa_TRANS: Attagene TRANS-FACTORIAL HepG2 Assay for human Retinoid X Receptor alpha (RXRa) (AID 2283012)
Sequence of Retinoic acid receptor RXR-alpha (Homo sapiens) (P19793 whole entry, looked up, the tested form may be a part): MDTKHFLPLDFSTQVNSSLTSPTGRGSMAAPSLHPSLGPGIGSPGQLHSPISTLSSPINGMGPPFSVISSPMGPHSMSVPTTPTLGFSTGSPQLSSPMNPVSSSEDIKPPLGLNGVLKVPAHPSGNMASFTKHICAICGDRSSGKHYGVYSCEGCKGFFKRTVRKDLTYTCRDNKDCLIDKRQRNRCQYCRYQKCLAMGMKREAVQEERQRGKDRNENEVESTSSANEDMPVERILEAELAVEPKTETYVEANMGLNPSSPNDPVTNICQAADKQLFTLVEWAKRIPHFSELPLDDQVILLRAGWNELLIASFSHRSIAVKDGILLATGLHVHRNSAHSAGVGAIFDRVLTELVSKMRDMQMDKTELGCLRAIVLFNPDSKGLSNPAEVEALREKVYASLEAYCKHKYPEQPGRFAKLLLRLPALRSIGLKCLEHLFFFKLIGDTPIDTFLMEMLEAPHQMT
In short: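 HepG2 cells transiently transfected with multiplexed GAL4-UAS reporter units and chimeric NR-GAL4 fusions, dosed 24 h. Reporter mRNA measured by RT-PCR, FAM labelling, HpaI digestion and capillary electrophoresis; gain-of-signal fitted relative to DMSO baseline.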

[14] = target: human Retinoid X Receptor beta (RXRb), RXRB (gene 6257) (UniProt P28702); test: ATG_RXRb_TRANS: Attagene TRANS-FACTORIAL HepG2 Assay for human Retinoid X Receptor beta (RXRb) (AID 2283013)
Sequence of human Retinoid X Receptor beta (RXRb), RXRB (gene 6257) (P28702 whole entry, looked up, the tested form may be a part): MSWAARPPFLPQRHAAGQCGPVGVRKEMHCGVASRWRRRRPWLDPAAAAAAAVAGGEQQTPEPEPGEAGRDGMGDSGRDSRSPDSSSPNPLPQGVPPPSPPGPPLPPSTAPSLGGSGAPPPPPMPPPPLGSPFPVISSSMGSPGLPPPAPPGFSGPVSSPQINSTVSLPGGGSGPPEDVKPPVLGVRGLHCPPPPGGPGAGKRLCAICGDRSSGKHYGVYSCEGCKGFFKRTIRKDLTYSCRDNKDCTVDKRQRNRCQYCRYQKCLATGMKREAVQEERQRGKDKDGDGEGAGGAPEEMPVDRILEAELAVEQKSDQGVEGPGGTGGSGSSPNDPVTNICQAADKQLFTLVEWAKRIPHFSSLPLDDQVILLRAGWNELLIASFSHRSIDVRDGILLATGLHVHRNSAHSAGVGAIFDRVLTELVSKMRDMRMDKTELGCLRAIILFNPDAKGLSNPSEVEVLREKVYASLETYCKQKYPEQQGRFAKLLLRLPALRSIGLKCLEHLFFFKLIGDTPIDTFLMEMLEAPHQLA
In short: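 HepG2 cells transiently transfected with multiplexed reporter units driven by GAL4-UAS and exogenous chimeric NR-Gal4 proteins; treated 24 h. Reporter mRNA measured by RT-PCR, 6-FAM labelling and capillary electrophoresis; gain-of-signal fitted versus DMSO baseline.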

[15] = target: human Thyroid Receptor alpha (THRa1), THRA (gene 7067) (UniProt P10827); test: ATG_THRa1_TRANS: Attagene TRANS-FACTORIAL HepG2 Assay for human Thyroid Receptor alpha (THRa1) (AID 2283014)
In short: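 HepG2 cells transiently transfected with chimeric NR-Gal4 and GAL4-UAS reporter units, dosed 24 h. Reporter mRNA quantified by RT-PCR, fluorescent labeling, HpaI digestion and capillary electrophoresis; gain-of-signal fit versus DMSO.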

[16] = target: Cellular tumor antigen p53 (Homo sapiens) (UniProt P04637); test: ATG_p53_CIS: Attagene CIS-FACTORIAL HepG2 Assay for human p53 Transcription Factor (AID 2282994; active = hit-call score of the fitted dose curve at least 0.9, where 1 is the maximum; inactive = score below 0.9); conditions: HepG2 p53 cis-element reporter, Attagene mRNA; actives raise or lower the signal
Sequence of Cellular tumor antigen p53 (Homo sapiens) (P04637 whole entry, looked up): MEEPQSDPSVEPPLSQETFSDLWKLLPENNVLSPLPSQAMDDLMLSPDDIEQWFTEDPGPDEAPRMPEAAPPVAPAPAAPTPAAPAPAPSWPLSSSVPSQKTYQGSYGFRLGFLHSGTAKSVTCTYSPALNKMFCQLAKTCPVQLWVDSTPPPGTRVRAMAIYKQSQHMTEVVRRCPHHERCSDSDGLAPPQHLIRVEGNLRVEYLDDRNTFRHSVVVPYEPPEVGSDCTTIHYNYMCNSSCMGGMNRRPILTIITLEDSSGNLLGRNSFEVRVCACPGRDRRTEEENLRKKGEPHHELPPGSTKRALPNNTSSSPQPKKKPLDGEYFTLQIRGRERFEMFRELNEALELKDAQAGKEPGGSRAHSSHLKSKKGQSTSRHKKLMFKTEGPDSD
In short: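 Using HepG2 hepatoma cells carrying cis-acting multiplexed reporters, mRNA induction is detected after a 24 h exposure. Gain- and loss-of-signal responses are fitted relative to DMSO-treated cells.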

[17] = target: Peroxisome proliferator-activated receptor gamma (Homo sapiens) (UniProt P37231); test: ATG_PPARg_TRANS: Attagene TRANS-FACTORIAL HepG2 Assay for human Peroxisome Proliferator-activated Receptor-gamma (PPARg) (AID 2283007)
In short: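 Read-out: reporter mRNA induction, detected by fluorescence after RT-PCR and capillary electrophoresis. Transiently transfected human HepG2 liver cells carrying a chimeric NR-Gal4 construct were dosed for 24 h; activity was fitted upward relative to DMSO.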

[18] = target: human Peroxisome Proliferator-activated Receptor delta (PPARd), PPARD (gene 5467) (UniProt Q03181); test: ATG_PPARd_TRANS: Attagene TRANS-FACTORIAL HepG2 Assay for human Peroxisome Proliferator-activated Receptor delta (PPARd) (AID 2283002)
In short: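 Cell-based TRANS reporter: HepG2, transient MRTU transfection, 24 h exposure. Readout = reporter mRNA (RT-PCR/CE, 6-FAM). Gain-of-signal fit vs DMSO control.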

[19] = target: human RAR-related Orphan Receptor beta (RORb), RORB (gene 6096) (UniProt Q92753); test: ATG_RORb_TRANS: Attagene TRANS-FACTORIAL HepG2 Assay for human RAR-related Orphan Receptor beta (RORb) (AID 2283010)
Sequence of human RAR-related Orphan Receptor beta (RORb), RORB (gene 6096) (Q92753 whole entry, looked up, the tested form may be a part): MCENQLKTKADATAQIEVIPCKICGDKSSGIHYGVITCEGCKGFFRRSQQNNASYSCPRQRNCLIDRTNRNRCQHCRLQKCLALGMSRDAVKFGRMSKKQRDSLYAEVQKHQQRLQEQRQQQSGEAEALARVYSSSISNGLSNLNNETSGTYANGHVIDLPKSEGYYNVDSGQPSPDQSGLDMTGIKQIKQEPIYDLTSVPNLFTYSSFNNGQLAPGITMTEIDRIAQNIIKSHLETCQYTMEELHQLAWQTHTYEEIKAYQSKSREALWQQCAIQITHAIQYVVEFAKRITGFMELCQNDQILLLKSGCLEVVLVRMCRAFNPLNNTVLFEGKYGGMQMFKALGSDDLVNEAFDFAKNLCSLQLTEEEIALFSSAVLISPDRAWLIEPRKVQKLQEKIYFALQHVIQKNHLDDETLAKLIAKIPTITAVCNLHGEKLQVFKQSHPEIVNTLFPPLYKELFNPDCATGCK
In short: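 HepG2 cells were transiently transfected with multiplexed GAL4-UAS reporter units expressing chimeric nuclear receptor–GAL4 proteins, then dosed for 24 h. Reporter mRNA was quantified by RT-PCR with fluorescent labelling and capillary electrophoresis; gain of signal was fitted relative to DMSO.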

[20] = target: human RAR-related Orphan Receptor gamma (RORg), RORC (gene 6097) (UniProt P51449); test: ATG_RORg_TRANS: Attagene TRANS-FACTORIAL HepG2 Assay for human RAR-related Orphan Receptor gamma (RORg) (AID 2283011)
Sequence of human RAR-related Orphan Receptor gamma (RORg), RORC (gene 6097) (P51449 whole entry, looked up, the tested form may be a part): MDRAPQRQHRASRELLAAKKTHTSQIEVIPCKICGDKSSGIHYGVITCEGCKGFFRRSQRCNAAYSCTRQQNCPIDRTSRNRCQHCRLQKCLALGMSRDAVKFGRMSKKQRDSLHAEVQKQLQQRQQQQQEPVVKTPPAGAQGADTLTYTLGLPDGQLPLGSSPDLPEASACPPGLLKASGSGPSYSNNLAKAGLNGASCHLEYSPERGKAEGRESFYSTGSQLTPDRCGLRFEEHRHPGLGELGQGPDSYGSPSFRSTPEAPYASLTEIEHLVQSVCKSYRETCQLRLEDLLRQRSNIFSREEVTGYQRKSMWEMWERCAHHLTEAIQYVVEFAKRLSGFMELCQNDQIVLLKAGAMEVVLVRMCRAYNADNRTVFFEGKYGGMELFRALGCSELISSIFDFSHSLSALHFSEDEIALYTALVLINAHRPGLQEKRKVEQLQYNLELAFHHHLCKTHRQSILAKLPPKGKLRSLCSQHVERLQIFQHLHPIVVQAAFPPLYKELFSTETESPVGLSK
In short: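 HepG2 cells transiently transfected with GAL4-UAS reporter units and chimeric RORg-Gal4 construct; after 24 h chemical exposure, reporter mRNA measured by RT-PCR with fluorescent capillary electrophoresis, gain of signal fitted against DMSO.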

Measured: AC50

O=C(O)C1(c2ccc3c(c2)OC[C@H](Cc2ccc(-c4ccccc4)cc2)[C@H]3O)CCCC1
active: [3] 29.9 µM | [4] 20 µM | [6] 11 µM | [10] 13.2 µM
not listed: [16] | [17] | [18] | [19] | [20]
inactive: all other assays above

O=c1[nH]c2ccccc2n1C1CCN(CCCC(c2ccc(F)cc2)c2ccc(F)cc2)CC1
inactive: [1] | [16] | [11] | [13]

O=C(NC(=O)c1c(F)cccc1F)Nc1cc(Cl)c(F)c(Cl)c1F
inactive: [1] | [16] | [9] | [17] | [11] | [12]

CC(O)(CS(=O)(=O)c1ccc(F)cc1)C(=O)Nc1ccc(C#N)c(C(F)(F)F)c1 (centres undefined)
inactive: [16] | [11] | [12] | [13]
active: [1] 58 µM

c1ccc2sc(SNC3CCCCC3)nc2c1
active: [2] 1.16 µM | [17] 6.77 µM | [11] 20.2 µM
not listed: [8] | [9] | [12] | [13] | [14] | [16] | [20]
inactive: all other assays above

CCCCCCCCCCCCc1cccc(S(=O)(=O)O)c1
active: [6] 30 µM
inactive: [1] | [2] | [3] | [4] | [5] | [7] | [8] | [10] | [11] | [12]

CC(C)(C#N)N=NC(C)(C)C#N
inactive: [1] | [16] | [11] | [14]

O=C1C[C@@H]2OCC=C3CN4CC[C@]56c7ccccc7N1[C@H]5[C@H]2[C@H]3C[C@H]46
inactive: [1] | [16] | [17] | [11] | [12] | [13] | [15]

O=C(CBr)c1ccc(O)cc1
inactive: [1] | [16] | [8] | [17] | [11] | [20]

OC(c1ccc(Cl)cc1)(c1ccc(Cl)cc1)c1cccnc1
inactive: [1] | [16] | [17] | [11] | [13]

CC(C)O.CC(C)O.OCCN(CCO)CCO.OCCN(CCO)CCO.[Ti]
not listed: [9] | [12] | [16] | [17] | [18] | [20]
inactive: all other assays above

CC(C)(c1ccccc1)c1cc(-n2nc3ccccc3n2)c(O)c(C(C)(C)c2ccccc2)c1
inactive: [1] | [16] | [11] | [12] | [20]

[F][Sn]([c]1ccccc1)([c]1ccccc1)[c]1ccccc1
inactive: [11]
active: [1] 0.335 µM | [16] 0.316 µM | [17] 0.0401 µM | [13] 0.00404 µM | [14] 0.00128 µM

Clc1cccc(Cl)c1Cl
inactive: [1] | [2] | [3] | [4] | [5] | [6] | [18] | [7] | [10] | [12]

Oc1c(Br)cc(Br)cc1Br
active: [1] 57.1 µM | [3] 30.1 µM | [4] 31.4 µM | [6] 13.3 µM | [10] 27.4 µM | [17] 11.9 µM | [11] 7.95 µM | [15] 100 µM
not listed: [16] | [20]
inactive: all other assays above

O=C(NC(=O)c1c(F)cccc1F)Nc1cc(Cl)c(Oc2ncc(C(F)(F)F)cc2Cl)c(Cl)c1
inactive: [1] | [16] | [17] | [11] | [15]

CC(F)(F)CC(F)(F)F
inactive: [1] | [16] | [17] | [11] | [12] | [13] | [14] | [15]

C1CCC(C2CCCCC2)CC1
inactive: [1] | [8] | [11] | [19] | [20] | [13] | [15]
